Assay results published in PubChem BioAssay (NCATS).
Where “and” joins values, the source holds several entries; their conditions need not be identical. Equal entries are not always repeated. Results filed as inconclusive are left out. Calls of active or inactive are those of the source. Calls follow the shape of the dose curve; as a rule, active = well fitted curve in the direction sought with a large enough effect; inconclusive = small, poorly fitted or top-dose-only effect, or another doubt; inactive = no such curve, though single readings can be large; an effect the other way counts as inactive or inconclusive.

Tests used:
WaGa = experiment: qHTS assay to identify novel small-molecules to repurpose for Merkel cell carcinoma treatment (AID 1296009); conditions: MCC and control cell lines, CellTiter-Glo viability, 72 h; series mostly up to 46 µM; also: nearly all actives have a fitted effect of over 60% in size
Summary of the method: (§1)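 Cells were incubated with compound for 72 hr at 37 degree celsius before CellTiter-Glo addition. Luminescence was normalized with no-cell wells as full cytotoxicity and DMSO as baseline.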

C33A = experiment: Primary qHTS to identify gynecologic anti-cancer compounds using libraries of approved drugs and bioactive compounds (AID 1345084); conditions: Gynecologic cancer cell panel viability, ATPlite luminescence, 48 h; series mostly up to 57.5 µM; also: nearly all actives have a fitted effect of over 55% in size
Summary of the method: (§2)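 Five-point cytotoxicity, 48 h drug exposure at 37 C, 5% CO2, on cells seeded 16 h beforehand. ATP content read by ATPlite luminescence.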

CAOV3 = experiment: as above; conditions: Gynecologic cancer cell panel viability, ATPlite luminescence, 48 h; series mostly up to 57.5 µM
Summary of the method: as §2

CASKI = experiment: as above; conditions: Gynecologic cancer cell panel viability, ATPlite luminescence, 48 h; series mostly up to 57.5 µM
Summary of the method: as §2

Es-2 = experiment: as above; conditions: Gynecologic cancer cell panel viability, ATPlite luminescence, 48 h; series mostly up to 57.5 µM
Summary of the method: as §2

HeLa = experiment: as above; conditions: Gynecologic cancer cell panel viability, ATPlite luminescence, 48 h; series mostly up to 57.5 µM
Summary of the method: as §2

Hek293T = experiment: as above; conditions: Gynecologic cancer cell panel viability, ATPlite luminescence, 48 h, control line for the selectivity index; series mostly up to 57.5 µM
Summary of the method: as §2

JEG-3 = experiment: as above; conditions: Gynecologic cancer cell panel viability, ATPlite luminescence, 48 h; series mostly up to 57.5 µM
Summary of the method: as §2

OV90 = experiment: as above; conditions: Gynecologic cancer cell panel viability, ATPlite luminescence, 48 h; series mostly up to 57.5 µM
Summary of the method: as §2

PA-1 = experiment: as above; conditions: Gynecologic cancer cell panel viability, ATPlite luminescence, 48 h; series mostly up to 57.5 µM
Summary of the method: as §2

Tov-21-G = experiment: as above; conditions: Gynecologic cancer cell panel viability, ATPlite luminescence, 48 h; series mostly up to 57.5 µM
Summary of the method: as §2

Tov112D = experiment: as above; conditions: Gynecologic cancer cell panel viability, ATPlite luminescence, 48 h; series mostly up to 57.5 µM
Summary of the method: as §2

SKOV3 = experiment: as above; conditions: Gynecologic cancer cell panel viability, ATPlite luminescence, 48 h; series mostly up to 57.5 µM
Summary of the method: as §2

[1] = qHTS assay to identify inhibitors of the type 1 interferon - major histocompatibility complex class I in skeletal muscle: Counter screen cell viability and HiBit confirmation (AID 1347412); conditions: iHSKM muscle cells + IFN-b, HiBiT or CellTiter-Glo, 24 h; for activity change, negative = inhibition: at 45.9 µM (top of the series); as to all read-outs here: nearly all actives have a fitted effect of over 60% in size
Summary of the method: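 HLA-B*08:01–HiBiT knock-in immortalized human myoblasts (C25cl48) stimulated with 4.0 ng/ml human IFN-beta and dosed with compound in a 12-point 1:3 titration (top final 46 uM). After 24 hrs at 37 C, HiBiT lytic luminescence or CellTiter Glo ATP read out.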

UISO = experiment: qHTS assay to identify novel small-molecules to repurpose for Merkel cell carcinoma treatment (AID 1296009); conditions: MCC and control cell lines, CellTiter-Glo viability, 72 h; series mostly up to 46 µM; also: nearly all actives have a fitted effect of over 60% in size
Summary of the method: as §1

[2] = Drug repurposing screens with cells derived from glioblastoma tumor samples (AID 1345199); conditions: GBM patient neurospheres viability, ATP luminescence, 48 h; also: nearly all actives have a fitted effect of over 40% in size
Summary of the method: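 Four patient lines of CD133+ GBM neurospheres were screened at several concentrations; hits were retested in those lines plus three slower-growing GBM lines, using 48-hour treatment and ATP-based viability.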
% is scaled to controls: 0 for no effect and ±100 for the full control effect; potency is read from the fitted curve at half-maximal effect.

CN(C)CC(C)(C)CNc1nn2c(-c3ccccc3)nnc2cc1C1CCC1
inactive: Potency (C33A) | Potency (CAOV3) | Potency (CASKI) | Potency (Es-2) | Potency (HeLa) | Potency (Hek293T) | Potency (JEG-3) | Potency (OV90) | Potency (PA-1) | Potency (Tov-21-G) | Potency (Tov112D)
active: Potency (WaGa) 0.662 µM

Nc1ccc(C(=O)c2cc3c(ccc4ccccc43)[nH]2)cc1
active: Potency (WaGa) 8.33 µM

Cc1cnc(-c2cnc(NCCNc3ccc(C#N)cn3)nc2-c2ccc(Cl)cc2Cl)[nH]1
inactive: Potency (WaGa) | Potency (CASKI) | Potency (Es-2) | Potency (Hek293T) | Potency (PA-1) | Potency (SKOV3) | Potency (Tov-21-G) | Potency (Tov112D)

Cn1cncc1[C@@](N)(c1ccc(Cl)cc1)c1ccc2c(c1)c(-c1cccc(Cl)c1)cc(=O)n2C
inactive: activity change, negative = inhibition ([1]; HiBiT) -17.7% | activity change, negative = inhibition ([1]; Viability) -17.4%
active: Potency (WaGa) 0.935 µM

O=C(CCCCCCNC(=O)c1cnc(N(c2ccccc2)c2ccccc2)nc1)NO
active: Potency (WaGa) 2.96 µM | Potency (HeLa) 11.2 µM | Potency (JEG-3) 15.8 µM | Potency (OV90) 8.91 µM | Potency (PA-1) 3.16 µM | Potency (Tov112D) 28.2 µM

CNC(=O)c1cc(Oc2ccc(NC(=O)Nc3cc(C(C)(C)C)nn3-c3ccc4ncccc4c3)c(F)c2)ccn1
inactive: Potency (WaGa) | Potency (CAOV3) | activity change, negative = inhibition ([1]; Viability) 26.8%
active: Potency (PA-1) 20 µM | Potency (Tov-21-G) 28.2 µM | Potency ([1]; HiBiT) 3.94 µM

COc1cccc(-c2ccc(NC(=O)C3=C(C(=O)O)CCC3)c(F)c2)c1
active: Potency (WaGa) 23.5 µM
inactive: Potency (C33A) | Potency (CAOV3) | Potency (CASKI) | Potency (OV90)

Cc1cn2c(-c3cn[nH]c3)cnc2c(Nc2ccc(C(=O)N3CCNCC3)cc2F)n1
inactive: Potency (WaGa) | Potency (C33A) | Potency (CASKI) | Potency (Es-2) | Potency (Hek293T) | Potency (JEG-3) | Potency (OV90)

COc1cc2nccc(Oc3ccc(NC(=O)C4(C(=O)Nc5ccc(F)cc5)CC4)cc3)c2cc1OC
active: Potency (WaGa) 2.09 µM | Potency (JEG-3) 11.2 µM | Potency (PA-1) 7.94 µM
inactive: Potency (Es-2) | Potency (HeLa) | Potency (Hek293T)

CC[C@@H]1C(=O)N(C)c2cnc(Nc3ccc(C(=O)NC4CCN(C)CC4)cc3OC)nc2N1C1CCCC1
active: Potency (WaGa) 4.69 µM
inactive: activity change, negative = inhibition ([1]; Viability) -4.51%

CCCCc1nc2cc(C=CC(=O)NO)ccc2n1CCN(CC)CC
active: Potency (WaGa) 0.372 µM

CC(C)(C)c1cnc(CSc2cnc(NC(=O)C3CCNCC3)s2)o1
inactive: activity change, negative = inhibition ([1]; Viability) 9.32%
active: Potency (UISO) 0.743 µM | Potency ([1]; HiBiT) 0.351 µM

O=C(CCCCCCC(=O)Nc1ccc([C@H]2O[C@@H](CSc3nc(-c4ccccc4)c(-c4ccccc4)o3)C[C@@H](c3ccc(CO)cc3)O2)cc1)NO
active: Potency (WaGa) 7.43 µM
inactive: Potency (CAOV3) | Potency (CASKI) | Potency (Es-2) | Potency (HeLa) | Potency (Hek293T) | Potency (Tov112D)

CC(=O)Nc1nc(C)c(-c2ccc(Cl)c(S(=O)(=O)NCCO)c2)s1
inactive: Potency (JEG-3)
active: Potency (WaGa) 5.9 µM | Potency (CASKI) 12.6 µM | Potency (PA-1) 15.8 µM | Potency (SKOV3) 11.2 µM

Cc1nc2ccc(CN(C)c3ccc(C(=O)N[C@@H](CCC(=O)O)C(=O)O)s3)cc2c(=O)[nH]1
inactive: Potency (C33A) | Potency (CAOV3) | Potency (CASKI) | Potency (Hek293T) | Potency (SKOV3) | activity, negative = cell killing ([2]; at 45.9 µM (top of the series), tumour line D) -5.32% and -11.6% | activity, negative = cell killing ([2]; at 46.1 µM (top of the series), tumour line C) 0.947% and 1.27%
active: Potency (WaGa) 0.0833 µM | Potency (JEG-3) 0.631 µM | Potency (Tov112D) 0.316 µM

CCN(CC)CCCCNc1ncc2cc(-c3cc(OC)cc(OC)c3)c(NC(=O)NC(C)(C)C)nc2n1
inactive: Potency (WaGa)

Clc1ccc2ncc(-c3cccc(NC4CNC4)n3)n2c1
inactive: Potency (C33A) | Potency (CASKI) | Potency (Es-2) | Potency (HeLa) | Potency (Hek293T) | Potency (JEG-3) | Potency (OV90) | Potency (PA-1) | Potency (SKOV3) | Potency (Tov-21-G) | Potency (Tov112D)

CC(C)c1cnn2c(NCc3ccccc3)cc(N[C@@H](CO)[C@H](O)CO)nc12
active: Potency (C33A) 7.08 µM | Potency (CASKI) 4.47 µM | Potency (Es-2) 1.58 µM | Potency (HeLa) 2.82 µM | Potency (Hek293T) 1.41 µM | Potency (PA-1) 1 µM | Potency (Tov-21-G) 1.58 µM | Potency (Tov112D) 3.16 µM | Potency ([1]; HiBiT) 0.157 µM
inactive: activity change, negative = inhibition ([1]; Viability) 18.9%

Cc1cc(Nc2nc(N[C@@H](C)c3ccc(F)cc3)c(C#N)cc2F)n[nH]1
inactive: Potency (C33A)
active: Potency (Es-2) 14.1 µM | Potency (HeLa) 5.62 µM | Potency (PA-1) 7.08 µM | Potency ([1]; HiBiT) 2.22 µM

O=C(Nc1nc2cccc(-c3ccc(CN4CCS(=O)(=O)CC4)cc3)n2n1)C1CC1
inactive: Potency (OV90) | Potency (SKOV3)

Cc1ccc(-c2ncn(-c3ccc(Nc4nccc(-c5cccc(N6CCOCC6)c5)n4)cc3)n2)cn1
inactive: activity change, negative = inhibition ([1]; Viability) -8.69%
active: Potency ([1]; HiBiT) 2.49 µM

COC(=O)C1=C(C)NC(C)=C(C(=O)OCCN2CCN(C(c3ccccc3)c3ccccc3)CC2)C1c1cccc([N+](=O)[O-])c1 (stereo unspecified)
inactive: Potency (CASKI) | Potency (Es-2) | Potency (HeLa) | Potency (Hek293T) | Potency (JEG-3) | Potency (OV90) | Potency (Tov-21-G) | Potency (Tov112D) | activity, negative = cell killing ([2]; at 45.9 µM (top of the series), tumour line B) -14.4%
active: Potency ([2]; tumour line A) 3.16 µM | Potency ([2]; tumour line C) 16.4 µM | Potency ([2]; tumour line D) 15.8 µM

COc1ccc2c(c1)CC[C@@H](CN(C)CC(=O)O)[C@H]2c1ccccc1
inactive: Potency (C33A) | Potency (CASKI) | Potency (Es-2) | Potency (HeLa) | Potency (Hek293T) | Potency (JEG-3) | Potency (OV90) | Potency (PA-1) | Potency (SKOV3) | Potency (Tov-21-G) | Potency (Tov112D)
